Records with an inconclusive call do not appear. Activity calls are given as the source filed them. Unless noted, calls follow the shape of the dose curve; as a rule, active = well fitted curve in either direction with a large enough effect (not every such curve was filed as active); inconclusive = small, poorly fitted or top-dose-only effect, or another doubt; inactive = flat fitted curve, though single readings scatter.
Assays:
[1] = AP1 Signaling Pathway (AID 357); conditions: ME-180 AP-1-bla reporter, EGF-induced, beta-lactamase ratio, 5 h; at 17.2 µM (top of the series) unless noted; also: % is scaled to controls: 0 for no effect and ±100 for the full control effect
How it was run: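 AP-1-bla ME-180 cells with beta-lactamase reporter under AP-1 response element, stimulated with EC50 EGF; compounds titrated, 5 hours at 37 degrees Celsius. CCF4 read at 460/530 nm ratio; positive and negative modulators judged by AC50.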

[2] = Stat Signaling Pathway (AID 446);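 also: ME-180 cervical cancer cells given 40 pM IL-6 alongside compound; SIE-controlled beta-lactamase reporter measured as 460/530 nm FRET emission ratio; % is scaled to controls: 0 for no effect and ±100 for the full control effect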
How it was run: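 Normalization used AC90 stimulation (300 pM IL-6) and AC90 inhibition (125 nM pan-JAK inhibitor at 40 pM IL-6). The underlying signal is SIE-driven beta-lactamase in ME-180 cells after 5 h IL-6 exposure with compound.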

[3] = target: Glucocorticoid receptor (Homo sapiens) (UniProt P04150); assay: GR-GFP Redistribution (AID 450;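 active = compounds whose dose series gives a full or clear partial fitted curve of increased nuclear translocation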; also: potency is read from the fitted curve at half-maximal effect); conditions: U2OS GR-GFP nuclear translocation, laser cytometry, 2 h
[4] = NFAT Signaling Pathway (AID 444); conditions: Jurkat NFAT-bla M1, carbachol, beta-lactamase ratio, 5 h; at 17.2 µM (top of the series) unless noted;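 also: carbachol stimulus at about its EC50 of 1 µM final; % is scaled to controls: 0 for no effect and ±100 for the full control effect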
How it was run: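 Jurkat cells carrying an NFAT-driven β-lactamase reporter and co-transfected muscarinic M1 receptor were treated with compound plus carbachol (1 uM final, an EC50 level) for 5 h at 37 °C. CCF4 loading followed for 1 h at RT; 460/530 nm ratio gave %activity.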

[5] = target: Glucocorticoid receptor (Homo sapiens) (UniProt P04150); assay: GR-EFC Redistribution (AID 451; calls by dose curve; also: potency is read from the fitted curve at half-maximal effect); conditions: CHO-K1 GR-EFC translocation, beta-gal luminescence, 2 h
How it was run: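 CHO-K1 cells stably expressing nuclear-localized β-gal enzyme acceptor and GR fused C-terminally to the enzyme donor fragment; ligand-driven nuclear translocation restores β-gal by complementation. Compounds titrated up to 46 uM final, 2 h at 37 °C; luminescence read.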

[6] = target: 3',5'-cyclic-AMP phosphodiesterase 4B (Homo sapiens) (UniProt Q07343); assay: qHTS Assay for Inhibitors of PDE-IV (AID 607; active = well fitted activation curve with a large enough effect in the main read-out, with a control signal flat, not every such curve was filed as active; also: % of control where 0% means no effect)
How it was run: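 HEK293 ACTOne cells with CNG channel (1000/well), endogenous PDE4; membrane potential dye, compounds up to 22.9 uM final. Fluorescence Ex 535/Em 590; RO 20-1724 (100 uM final) as reference.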

[7] = target: Cytochrome P450 2D6 (Homo sapiens) (UniProt P10635); assay: qHTS Assay for Inhibitors and Substrates of Cytochrome P450 2D6 (AID 891; active = well fitted curve in the direction sought with a large enough effect; an effect the other way counts as inactive or inconclusive;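 also: luciferin methyl ether substrate demethylated by CYP2D6 with NADPH regeneration; % is scaled to controls: 0 for no effect and ±100 for the full control effect; nearly all actives have a fitted effect of over 60% in size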)
How it was run: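 Luminescent read-out of luciferin formed by 5 nM human CYP2D6 demethylating 30 uM Luciferin-ME EGE (Km level) over 60 min at room temperature after NADPH regeneration addition. Data normalized to full inhibition by 1.43 uM quinidine.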

[8] = target: Cytochrome P450 2C19 (Homo sapiens) (UniProt P33261); assay: qHTS Assay for Inhibitors and Substrates of Cytochrome P450 2C19 (AID 899; active = well fitted curve in the direction sought with a large enough effect; an effect the other way counts as inactive or inconclusive; also: % is scaled to controls: 0 for no effect and ±100 for the full control effect; nearly all actives have a fitted effect of over 60% in size)
How it was run: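 Human CYP2C19 (5nM) with Luciferin-H EGE at 10uM (its KM) in 50mM KPO4 was preincubated with compound for 10 min at 37C. NADPH regeneration started a 60 min 37C reaction. Luciferin was read by luminescence, normalized to 57uM ketoconazole.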

[9] = qHTS Assay for Identification of Small Molecule Agonists for Hypoxia Response Element Signaling Pathway (AID 914; active = well fitted activation curve with a large enough effect in the signal ratio, with a control signal flat, not every such curve was filed as active; the % refers to the signal ratio; also: % of control where 0% means no effect); conditions: ME-180 (cervical carcinoma) HRE-bla reporter, beta-lactamase ratio, CoCl2, 17 h; activation: stronger effect = higher value
How it was run: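 Reporter activity (beta-lactamase, CCF4 460nm/530nm ratio) in HRE-bla ME-180 cells is recorded after 17 h compound exposure with EC50 CoCl2 at 37 degrees Celsius. AC50 values come from titration data.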

[10] = target: Mitogen-activated protein kinase 10 (Mus musculus) (UniProt Q61831); assay: JNK3 AlphaScreen Assay (AID 530);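 also: kinase came from lysate of stimulated human HepG2 cells; signal reports phosphorylation of biotinylated GST-cJun 1-79 at Ser73 with 10 µM ATP; % is scaled to controls: 0 for no effect and ±100 for the full control effect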
How it was run: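 Biotinylated GST-cJun(1-79) served as substrate for JNK3 in HepG2 lysates stimulated with IL-1beta and TNF-alpha. ATP was 10 uM final, pH 7.6. Ser73 phosphorylation was quantified by AlphaScreen (680 nm excitation).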

[11] = qHTS Assay for Identification of Small Molecule Antagonists for NFkB Signaling Pathway (AID 895; active = well fitted inhibition curve with a large enough effect in the signal ratio, with a control signal flat, not every such curve was filed as active; the % refers to the signal ratio; also: % is scaled to controls: 0 for no effect and ±100 for the full control effect)
How it was run: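 NFkB-bla ME-180 cervical carcinoma cells with beta-lactamase reporter under NFkB response element; compounds added, then TNF alpha at 10 pM final (EC50), 5 h at 37 C. LiveBLAzer substrate 2 h, room temperature; emission 460/530 nm at 405 nm excitation.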

[12] = qHTS Assay for Identification of Small Molecule Agonists for Thrombopoietin (TPO) Signaling Pathway (AID 917; active = well fitted curve in the direction sought with a large enough effect; an effect the other way counts as inactive or inconclusive; also: % is scaled to controls: 0 for no effect and ±100 for the full control effect)
How it was run: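 Quantitative HTS for pathway activators: compounds were pin-transferred onto IL-3-starved Ba/F3 cells expressing human TPO receptor, TPO was added at its EC50 (26 pM final), and after 24 hrs at 37 C reporter luciferase was measured.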

[13] = target: Muscarinic acetylcholine receptor M1 (Rattus norvegicus) (UniProt P08482); assay: qHTS Assay for Antagonists of Acetylcholine Muscarinic M1 Receptor: Kinetic Measurement of Intracellular Calcium Response (AID 943; active = well fitted curve in the direction sought with a large enough effect; an effect the other way counts as inactive or inconclusive;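 also: Fluo-4 calcium signal as peak divided by basal fluorescence over 4 min; nearly all actives have a fitted effect of over 75% in size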)
How it was run: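 Read-out: peak over basal Fluo-4 fluorescence, kinetic at 1 Hz for 4 min after EC80 carbachol (100 nM final). Rat M1-CHO cells, dye loaded 1 h at 37C, compound added 10 min before agonist.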

[14] = target: Pyruvate kinase (Leishmania mexicana) (UniProt Q27686); assay: qHTS Validation Assay for Inhibitors of Leishmania Mexicana Pyruvate Kinase (AID 945; active = well fitted curve in the direction sought with a large enough effect; an effect the other way counts as inactive or inconclusive;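 also: 0% = DMSO only neutral control wells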)
How it was run: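 Mutant LmPYK (E451W), 0.2 nM, plus 0.5 mM PEP and 0.1 mM ADP in 50 mM imidazole pH 7.2 containing 0.01% Tween 20 and 0.05% BSA. Incubated 1 h at room temperature; luminescence via PKLight, normalized to DMSO.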

[15] = target: Pyruvate kinase PKM (Homo sapiens) (UniProt P14618); assay: qHTS Assay for Activators of Human Muscle Pyruvate Kinase (AID 954; active = well fitted curve in the direction sought with a large enough effect, not every such curve was filed as active;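 also: 0% = uninhibited enzyme and -100% = no enzyme or full thiadiazolimine inhibition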)
How it was run: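 Compound pinned into substrate mix (0.5 mM PEP, 0.1 mM ADP), then 0.1 nM PKM2 added; 1 h, RT. Stop/detection luciferase reagent added, luminescence read. Normalized to no-inhibition and no-enzyme or reference-inhibitor controls.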

[16] = target: Alpha-galactosidase (Coffea arabica) (UniProt Q42656); assay: Counterscreen for Glucocerebrosidase Inhibitors: qHTS Assay for Coffee Bean alpha-Galactosidase at pH 4.5 (AID 957; active = well fitted curve in the direction sought with a large enough effect; an effect the other way counts as inactive or inconclusive;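 also: plate controls were enzyme alone for no effect and no enzyme for full effect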)
How it was run: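 Fluorogenic read-out: 4-methylumbelliferone at Ex 365/Em 440 nm after NaOH/glycine stop (pH 10). Enzyme 2 nM, 4-MU-alpha-galactoside 80 uM, citrate buffer pH 4.5, 20 min RT; normalized to no-enzyme and enzyme controls.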

[17] = target: Alpha-galactosidase A (Homo sapiens) (UniProt P06280); assay: Counterscreen for Glucocerebrosidase Inhibitors: qHTS Assay for Human alpha-Galactosidase at pH 4.5 (AID 992; active = well fitted curve in the direction sought with a large enough effect; an effect the other way counts as inactive or inconclusive; also: 0% is about no effect)
How it was run: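 Steps: enzyme (2 nM final), then compound across 0.7 nM to 77 uM, then 80 uM fluorogenic galactopyranoside substrate; incubate 20 min at room temperature; quench at pH 10; measure fluorescence at 365/440 nm.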

[18] = target: alpha-glucosidase (Oryza sativa, rice) (UniProt Q653V4); assay: Counterscreen for Glucocerebrosidase Inhibitors: qHTS Assay for Rice alpha-Glucosidase at pH 5.0 (AID 997; active = well fitted curve in the direction sought with a large enough effect; an effect the other way counts as inactive or inconclusive;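 also: 0% = full activity with enzyme and -100% = basal without enzyme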)
How it was run: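 Endpoint fluorogenic assay at pH 5.0: compounds (0.7 nM to 77 uM) titrated against 4 nM rice enzyme and 400 uM 4-MU-alpha-glucoside for 20 min at room temperature; NaOH/glycine stop, read ex 365/em 440 nm, Hill-fitted AC50.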

[19] = target: Alpha-galactosidase (Coffea arabica) (UniProt Q42656); assay: Counterscreen for Glucocerebrosidase Inhibitors: qHTS Assay for Coffee Bean alpha-Galactosidase at pH 5.9 (AID 998; active = well fitted curve in the direction sought with a large enough effect; an effect the other way counts as inactive or inconclusive;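 also: plate controls were uninhibited enzyme for no effect and no-enzyme basal signal for full effect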)
How it was run: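 In 50 mM citric acid pH 5.9 with 0.005% Tween-20, coffee bean enzyme hydrolyses 80 uM 4-MU alpha-D-galactopyranoside over 20 min at RT. Activity is normalized to controls; AC50 comes from Hill-modelled concentration-response data.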

Glucocorticoid receptor (Homo sapiens), sequence (P04150 whole entry, looked up, the tested form may be a part): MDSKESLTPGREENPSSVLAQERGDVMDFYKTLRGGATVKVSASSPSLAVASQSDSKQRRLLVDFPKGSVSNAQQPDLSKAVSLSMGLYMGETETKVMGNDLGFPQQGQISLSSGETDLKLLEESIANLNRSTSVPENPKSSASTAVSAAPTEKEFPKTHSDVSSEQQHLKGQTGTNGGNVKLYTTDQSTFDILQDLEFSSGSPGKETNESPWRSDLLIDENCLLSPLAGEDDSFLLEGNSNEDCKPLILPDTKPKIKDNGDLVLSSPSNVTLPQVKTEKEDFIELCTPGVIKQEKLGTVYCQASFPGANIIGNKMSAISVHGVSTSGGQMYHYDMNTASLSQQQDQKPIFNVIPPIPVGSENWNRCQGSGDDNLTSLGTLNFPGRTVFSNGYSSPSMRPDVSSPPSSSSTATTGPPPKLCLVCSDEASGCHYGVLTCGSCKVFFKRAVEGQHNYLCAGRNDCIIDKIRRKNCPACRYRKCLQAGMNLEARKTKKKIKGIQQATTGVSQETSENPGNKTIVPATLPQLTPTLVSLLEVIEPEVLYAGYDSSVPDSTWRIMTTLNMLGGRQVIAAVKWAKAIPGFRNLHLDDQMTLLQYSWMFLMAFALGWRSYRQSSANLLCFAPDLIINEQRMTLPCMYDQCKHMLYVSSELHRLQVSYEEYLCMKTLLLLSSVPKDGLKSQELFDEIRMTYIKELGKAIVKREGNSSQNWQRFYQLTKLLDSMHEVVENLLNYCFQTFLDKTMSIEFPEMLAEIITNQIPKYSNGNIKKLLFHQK
Alpha-galactosidase (Coffea arabica), sequence (Q42656 whole entry, looked up): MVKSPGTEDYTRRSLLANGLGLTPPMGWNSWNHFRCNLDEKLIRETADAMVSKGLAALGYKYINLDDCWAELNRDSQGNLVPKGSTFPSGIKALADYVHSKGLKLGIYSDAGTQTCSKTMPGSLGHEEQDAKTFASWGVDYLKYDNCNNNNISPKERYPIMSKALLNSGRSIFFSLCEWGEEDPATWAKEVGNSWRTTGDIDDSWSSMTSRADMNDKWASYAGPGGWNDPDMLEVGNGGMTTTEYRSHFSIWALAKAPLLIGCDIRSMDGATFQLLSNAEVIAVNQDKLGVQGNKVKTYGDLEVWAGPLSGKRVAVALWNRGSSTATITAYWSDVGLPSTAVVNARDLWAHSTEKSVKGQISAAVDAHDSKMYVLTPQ
Cytochrome P450 2C19 (Homo sapiens), sequence (P33261 whole entry, looked up): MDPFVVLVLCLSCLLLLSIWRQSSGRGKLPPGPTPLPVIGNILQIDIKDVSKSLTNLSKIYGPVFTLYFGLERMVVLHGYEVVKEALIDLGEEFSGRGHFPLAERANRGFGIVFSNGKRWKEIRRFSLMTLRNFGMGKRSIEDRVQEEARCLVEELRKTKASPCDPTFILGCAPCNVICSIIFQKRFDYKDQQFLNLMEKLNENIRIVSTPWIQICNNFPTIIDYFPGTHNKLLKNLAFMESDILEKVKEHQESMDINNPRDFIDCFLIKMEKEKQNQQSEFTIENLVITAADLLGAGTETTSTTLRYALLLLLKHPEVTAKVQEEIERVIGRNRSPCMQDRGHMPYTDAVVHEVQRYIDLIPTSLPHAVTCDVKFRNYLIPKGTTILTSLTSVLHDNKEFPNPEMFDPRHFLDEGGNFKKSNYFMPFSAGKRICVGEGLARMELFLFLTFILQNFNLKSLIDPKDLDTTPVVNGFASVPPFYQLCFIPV
Cytochrome P450 2D6 (Homo sapiens), sequence (P10635 whole entry, looked up): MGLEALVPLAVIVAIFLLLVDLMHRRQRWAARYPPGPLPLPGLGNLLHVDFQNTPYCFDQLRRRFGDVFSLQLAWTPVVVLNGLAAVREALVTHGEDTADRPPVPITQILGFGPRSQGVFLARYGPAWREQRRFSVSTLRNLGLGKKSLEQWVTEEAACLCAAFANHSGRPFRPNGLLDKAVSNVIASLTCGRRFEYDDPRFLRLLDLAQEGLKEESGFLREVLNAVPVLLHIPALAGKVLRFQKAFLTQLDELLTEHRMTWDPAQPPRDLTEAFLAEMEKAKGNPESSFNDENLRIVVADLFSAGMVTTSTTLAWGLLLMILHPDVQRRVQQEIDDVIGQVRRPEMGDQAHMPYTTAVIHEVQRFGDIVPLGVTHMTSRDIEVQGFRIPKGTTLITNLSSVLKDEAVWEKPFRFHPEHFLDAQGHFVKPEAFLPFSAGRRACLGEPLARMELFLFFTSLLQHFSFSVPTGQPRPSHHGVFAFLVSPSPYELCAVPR
Pyruvate kinase PKM (Homo sapiens), sequence (P14618 whole entry, looked up): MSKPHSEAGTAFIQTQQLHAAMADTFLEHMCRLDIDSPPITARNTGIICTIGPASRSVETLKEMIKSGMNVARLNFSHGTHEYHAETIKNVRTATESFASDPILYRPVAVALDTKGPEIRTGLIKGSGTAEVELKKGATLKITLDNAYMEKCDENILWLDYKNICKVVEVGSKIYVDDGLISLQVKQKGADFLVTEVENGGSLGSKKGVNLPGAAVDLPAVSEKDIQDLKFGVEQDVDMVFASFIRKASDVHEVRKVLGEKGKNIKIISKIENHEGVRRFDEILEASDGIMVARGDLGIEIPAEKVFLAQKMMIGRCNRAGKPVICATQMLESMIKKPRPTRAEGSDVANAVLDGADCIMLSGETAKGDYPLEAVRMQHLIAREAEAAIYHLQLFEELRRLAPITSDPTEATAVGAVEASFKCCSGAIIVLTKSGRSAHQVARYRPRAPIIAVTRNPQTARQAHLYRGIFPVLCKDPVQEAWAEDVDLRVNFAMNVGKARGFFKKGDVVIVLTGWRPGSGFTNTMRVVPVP
Pyruvate kinase (Leishmania mexicana), sequence (Q27686 2-499 E452W): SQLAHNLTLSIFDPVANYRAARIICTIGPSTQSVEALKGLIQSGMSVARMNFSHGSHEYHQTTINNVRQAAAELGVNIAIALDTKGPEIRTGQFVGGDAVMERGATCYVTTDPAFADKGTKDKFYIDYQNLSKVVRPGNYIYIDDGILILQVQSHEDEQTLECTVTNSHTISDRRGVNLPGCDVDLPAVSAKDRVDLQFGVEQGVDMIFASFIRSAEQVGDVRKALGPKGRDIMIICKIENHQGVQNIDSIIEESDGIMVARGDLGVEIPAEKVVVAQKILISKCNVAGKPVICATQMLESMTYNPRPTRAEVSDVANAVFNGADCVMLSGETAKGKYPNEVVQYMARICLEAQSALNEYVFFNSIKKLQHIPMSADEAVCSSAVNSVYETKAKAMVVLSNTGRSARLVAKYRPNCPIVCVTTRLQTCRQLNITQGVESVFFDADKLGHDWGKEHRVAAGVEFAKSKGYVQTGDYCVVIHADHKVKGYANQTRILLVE
Muscarinic acetylcholine receptor M1 (Rattus norvegicus), sequence (P08482 whole entry, looked up): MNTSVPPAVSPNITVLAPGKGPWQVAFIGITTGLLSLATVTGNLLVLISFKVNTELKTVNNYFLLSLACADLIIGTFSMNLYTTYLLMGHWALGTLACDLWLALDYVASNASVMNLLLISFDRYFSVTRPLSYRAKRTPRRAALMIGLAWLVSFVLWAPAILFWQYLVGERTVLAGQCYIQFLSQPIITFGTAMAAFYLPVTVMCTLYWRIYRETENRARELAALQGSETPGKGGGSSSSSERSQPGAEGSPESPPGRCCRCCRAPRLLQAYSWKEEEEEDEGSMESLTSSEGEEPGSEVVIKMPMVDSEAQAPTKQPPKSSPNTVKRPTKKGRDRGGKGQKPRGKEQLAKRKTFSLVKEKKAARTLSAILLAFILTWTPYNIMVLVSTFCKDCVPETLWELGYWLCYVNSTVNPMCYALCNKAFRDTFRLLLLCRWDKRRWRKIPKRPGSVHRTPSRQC
Alpha-galactosidase A (Homo sapiens), sequence (P06280 whole entry, looked up): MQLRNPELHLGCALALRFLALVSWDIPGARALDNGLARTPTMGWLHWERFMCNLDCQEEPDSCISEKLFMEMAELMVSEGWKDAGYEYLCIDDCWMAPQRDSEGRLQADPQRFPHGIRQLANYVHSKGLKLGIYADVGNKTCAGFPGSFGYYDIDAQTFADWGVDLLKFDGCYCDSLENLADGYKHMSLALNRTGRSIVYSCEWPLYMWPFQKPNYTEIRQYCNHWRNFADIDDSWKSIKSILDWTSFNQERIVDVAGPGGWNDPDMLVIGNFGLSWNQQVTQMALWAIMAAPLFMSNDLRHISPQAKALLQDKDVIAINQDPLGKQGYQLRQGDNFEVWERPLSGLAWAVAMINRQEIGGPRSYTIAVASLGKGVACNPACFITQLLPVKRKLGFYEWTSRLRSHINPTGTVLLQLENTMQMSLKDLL
3',5'-cyclic-AMP phosphodiesterase 4B (Homo sapiens), sequence (Q07343 whole entry, looked up): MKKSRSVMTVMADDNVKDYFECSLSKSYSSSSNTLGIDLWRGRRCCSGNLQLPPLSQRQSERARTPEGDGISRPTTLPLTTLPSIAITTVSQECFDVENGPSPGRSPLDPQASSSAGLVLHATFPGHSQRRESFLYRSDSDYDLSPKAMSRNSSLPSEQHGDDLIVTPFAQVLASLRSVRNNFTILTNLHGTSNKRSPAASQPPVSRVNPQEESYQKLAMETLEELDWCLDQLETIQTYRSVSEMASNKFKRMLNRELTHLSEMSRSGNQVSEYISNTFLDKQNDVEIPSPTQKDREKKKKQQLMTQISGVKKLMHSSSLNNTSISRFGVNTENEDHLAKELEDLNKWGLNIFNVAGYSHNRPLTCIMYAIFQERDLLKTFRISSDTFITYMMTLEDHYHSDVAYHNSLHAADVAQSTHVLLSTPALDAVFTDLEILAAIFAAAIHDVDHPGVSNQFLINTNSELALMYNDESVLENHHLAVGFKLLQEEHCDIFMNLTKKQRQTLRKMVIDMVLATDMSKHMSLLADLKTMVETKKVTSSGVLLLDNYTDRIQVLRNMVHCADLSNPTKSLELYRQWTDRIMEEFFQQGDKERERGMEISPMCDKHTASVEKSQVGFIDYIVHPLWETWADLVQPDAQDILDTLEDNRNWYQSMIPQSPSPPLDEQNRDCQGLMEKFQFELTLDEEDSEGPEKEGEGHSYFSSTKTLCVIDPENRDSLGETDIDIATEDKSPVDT

CCN(CC)CCCNC(=O)c1c(O)c2ccccc2n(Cc2ccccc2)c1=O
inactive: activity change, negative = inhibition [1] 27.1% | outcome [2] | Potency [3] > 20.6 µM

C=CCOC(=O)C1=C(C)OC(N)=C(C#N)[C@@]12C(=O)N(CC(N)=O)c1ccccc12
inactive: activity change, negative = inhibition [1] 6.24% | activity change, negative = inhibition [4] -10.1% | Potency [3] > 20.6 µM

CCC(=NCCN1CCCCC1)c1c(O)n(C)c(=O)n(C)c1=O
inactive: activity change, negative = inhibition [1] 9.93% | outcome [2] | Potency [3] > 20.6 µM

C=C(C)[C@@H]1CN[C@H](C(=O)O)[C@H]1CC(=O)O
inactive: activity change, negative = inhibition [1] 8.5% [at 38 µM] | activity change, negative = inhibition [4] 0.349% [at 38 µM] | Potency [5] > 46 µM | outcome [6] | Potency [7] | Potency [8]

O=c1[nH]c(=O)n(-c2cccc(Cl)c2)c(O)c1C=NCCN1CCCCC1
inactive: activity change, negative = inhibition [1] -0.739% | activity change, negative = inhibition [4] -1.95% | Potency [3] > 20.6 µM

CCc1nc(N2CCNCC2)c(C#N)c2c1CSC(C)(C)C2
inactive: activity change, negative = inhibition [1] -1.4% | outcome [2] | Potency [3] > 20.6 µM

CC1CN=C(Nc2ccc(N(C)C)cc2)S1 (stereo not drawn)
inactive: activity change, negative = inhibition [1] 17.8% | activity change, negative = inhibition [4] -26.5% | Potency [3] > 20.6 µM | activation [9] 1.86%

CCCCCCn1c(O)c(C(C)=NC)c(=O)[nH]c1=O
inactive: activity change, negative = inhibition [1] -9.96% | activity change, negative = inhibition [4] 21.1% | Potency [3] > 20.6 µM

COc1ccc2c(c1)c(C(=O)O)c(C)n2CC(C)C
inactive: activity change, negative = inhibition [1] 12.3% | activity change, negative = inhibition [4] 1.61% | Potency [3] > 20.6 µM

CC(C)n1cc2c3c(cccc31)[C@@H]1C[C@H](C(=O)O[C@@H](C)[C@H](C)O)CN(C)[C@H]1C2
inactive: activity change, negative = inhibition [1] 1.23% [at 38 µM] | activity change, negative = inhibition [4] -4.79% [at 38 µM] | Potency [3] > 46 µM | Potency [5] > 46 µM | outcome [10] | Potency [11] | outcome [12] | Potency [13] | Potency [14] | outcome [15] | outcome [16] | outcome [17] | outcome [18] | outcome [19]

CCCCCCn1c(O)c(C=NC2CCN(Cc3ccccc3)CC2)c(=O)[nH]c1=O
inactive: activity change, negative = inhibition [1] -7.92% | outcome [2] | Potency [3] > 20.6 µM

Source: PubChem BioAssay (NCATS)
